Measured values: PubChem BioAssay (Tox21)
Results filed as inconclusive are left out. Active and inactive are the calls of the source. Unless noted, calls follow the shape of the full dose curve.

Key:
[1] = Nuclear factor erythroid 2-related factor 2/antioxidant responsive element (Nrf2/ARE) small molecule agonists: qHTS cell viability counter screen in human keratinocytes (AID 1919968; active = well fitted curve in the direction sought with a large enough effect in the repeat runs; an effect the other way counts as inactive or inconclusive; also: nearly all actives have a fitted effect of over 55% in size); conditions: KeratinoSens HaCaT ARE cells viability, CellTiter-Fluor, 24 h; series mostly up to 92.4 µM
In short: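 KeratinoSens cells (HaCaT keratinocytes stably carrying an ARE-luciferase reporter) were seeded at 1,500 cells/well and rested 5 h at 37 C/5% CO2. They were then exposed to compounds in DMSO for 23 h. Viability was read by CellTiter-Fluor fluorescence after 1 h.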

[2] = Nuclear factor erythroid 2-related factor 2/antioxidant responsive element (Nrf2/ARE) small molecule agonists: luciferase reporter gene qHTS assay in human keratinocytes (AID 1919969); conditions: KeratinoSens HaCaT ARE-luciferase, luminescence, 24 h; series mostly up to 92.4 µM; also: nearly all actives have a fitted effect of over 35% in size
[3] = target: Gonadotropin-releasing hormone receptor (Homo sapiens) (UniProt P30968); experiment: Human gonadotropin-releasing hormone receptor (GnRHR) small molecule agonists, calcium flux assay in GnRHR-HEK293 cells (AID 1920063); conditions: calcium flux fluorescence, agonist mode; series mostly up to 57.6 µM; also: nearly all actives have a fitted effect of over 35% in size
In short: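 HEK293 cells stably expressing human GnRHR were plated 18 h at 37 °C, loaded with calcium dye 1 h at 37 °C, then given compound in agonist mode; fluorescence (Ex/Em 480/540) read kinetically for 3 min at 1 s intervals.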

[4] = target: KiSS-1 receptor (Homo sapiens) (UniProt Q969F8); experiment: Human kisspeptin (KISS1R) small molecule agonists, calcium flux assay in KISS1R-HEK293 cells (AID 1920064; active = well fitted curve in the direction sought with a large enough effect in the repeat runs; an effect the other way counts as inactive or inconclusive); conditions: KISS1R-HEK293, calcium flux fluorescence, agonist; series mostly up to 76.8 µM
In short: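 HEK293 cells stably expressing human KISS1R were plated 18 h at 37 °C, loaded with calcium dye for 1 h at 37 °C, then given compound by pin tool. Fluorescence (Ex/Em 480/540) was read kinetically for 3 min.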

[5] = G protein-coupled receptor (GPCR) small molecule agonists, calcium flux assay: HEK293 wild type cell line counter screen (AID 1920065); conditions: HEK293 WT calcium flux, fluorescence, agonist mode; series mostly up to 57.6 µM
In short: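 Cells were plated and cultured 18 h at 37 C/5% CO2, then loaded with calcium dye for 1 h at 37 C. Compounds in DMSO were pin-transferred in agonist mode, and fluorescence (Ex/Em 480/540) was read kinetically for 3 min at 1 s intervals.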

[6] = p53 small molecule agonists, cell-based qHTS assay with human liver microsomes (AID 1963577); conditions: HCT-116 p53RE-bla with human liver microsomes, ratio, 16 h; series mostly up to 66 µM;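 also: p53 response element beta-lactamase reporter cells with liver microsomes plus NADPH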
In short: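 16 h, 37 C exposure of p53RE-bla cells to compounds with human liver microsomes and NADPH (0.5 mg/mL final each); detection via LiveBLAzer mixture, 2 h dark at room temperature.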

[7] = p53 small molecule agonists, cell-based qHTS assay with rat liver microsomes (AID 1963578); conditions: HCT-116 p53RE-bla, beta-lactamase ratio, 16 h; series mostly up to 66 µM
In short: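 With rat liver microsomes and NADPH present (0.5 mg/mL final each), p53RE-bla cells are treated with compound for 16 h at 37 C. LiveBLAzer detection mixture is then applied for 2 h at room temperature in the dark.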

[8] = p53 small molecule agonists, cell-based qHTS assay with human liver microsomes: qHTS cell viability counter screen (AID 1963579); conditions: p53RE-bla HCT-116 viability, ATP luminescence, 16 h, HLM; series mostly up to 66 µM; also: nearly all actives have a fitted effect of over 45% in size
In short: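 In this multiplexed counter screen, the reporter plates were subsequently treated with CellTiter-Glo so that cell viability, reflected by luminescence, could be recorded for p53RE-bla cells dosed 16 h with compounds under microsomal activation (HLM and NADPH).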

[9] = p53 small molecule agonists, cell-based qHTS assay with rat liver microsomes: qHTS cell viability counter screen (AID 1963580); conditions: p53RE-bla HCT-116 + rat microsomes, ATP viability, 16 h; series mostly up to 66 µM; also: nearly all actives have a fitted effect of over 45% in size
In short: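 Viability is assessed in parallel with the p53 reporter read: HCT-116 p53RE-bla cells receive compounds plus rat microsomes and NADPH (0.5 mg/mL final apiece), incubate 16 h at 37 C, and then CellTiter-Glo luminescence is recorded.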

[10] = p53 small molecule agonists, cell-based qHTS assay: qHTS cell viability counter screen (AID 1963581); conditions: p53RE-bla HCT-116 viability, ATP luminescence, 16 h; series mostly up to 66 µM; also: nearly all actives have a fitted effect of over 45% in size
In short: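 p53RE-bla HCT-116 cells were exposed to compounds for 16 h at 37 C; after the beta-lactamase FRET read in the same wells, CellTiter-Glo was added and luminescence (intracellular ATP) read after 30 min at room temperature.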

[11] = p53 small molecule agonists, cell-based qHTS assay (AID 1963582; active = well fitted activation curve with a large enough effect in the signal ratio in the repeat runs, not every such curve was filed as active; the % refers to the signal ratio); conditions: HCT-116 p53RE-bla reporter, beta-lactamase FRET ratio, 16 h; series mostly up to 66 µM
In short: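 p53RE-bla beta-lactamase reporter cells rested 5 h at 37 C/5% CO2, then received compounds in DMSO by pin transfer and were incubated 16 h at 37 C. LiveBLAzer B/G FRET substrate was loaded for 2 h at room temperature before fluorescence reading.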

[12] = target: 5-hydroxytryptamine receptor 2A (Homo sapiens) (UniProt P28223); experiment: 5-hydroxytryptamine receptor 2A (HTR2A) small molecule antagonists, cell-based qHTS assay (AID 1963586); conditions: HTR2A-CHO cells, DOI-induced calcium flux, fluorescence; series mostly up to 61.5 µM; also: nearly all actives have a fitted effect of over 45% in size
In short: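 Antagonist-mode intracellular calcium assay: DOI (4 nM) added after 5 min compound pre-incubation at room temperature to dye-loaded HTR2A-CHO cells. Fluorescence followed for 3 min, sampled every second.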

[13] = target: 5-hydroxytryptamine receptor 2A (Homo sapiens) (UniProt P28223); experiment: 5-hydroxytryptamine receptor 2A (HTR2A) small molecule agonists, cell-based qHTS assay (AID 1963587); conditions: HTR2A-CHO cells, calcium flux fluorescence, agonist mode; series mostly up to 76.8 µM; also: nearly all actives have a fitted effect of over 30% in size
In short: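 CHO cells stably expressing human HTR2A, plated 18 h, loaded with calcium dye 1 h at 37 C. Agonist mode: compounds added and intracellular calcium fluorescence recorded kinetically for 2 min at 1 sec intervals.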

[14] = target: Muscarinic acetylcholine receptor M1 (Homo sapiens) (UniProt P11229); experiment: Cholinergic receptor muscarinic 1 (CHRM1) small molecule antagonists, cell-based qHTS assay (AID 1963588); conditions: CHRM1-CHO antagonist mode, calcium flux fluorescence; series mostly up to 61.5 µM; also: nearly all actives have a fitted effect of over 40% in size
In short: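 CHRM1-CHO calcium-flux assay, antagonist mode. Cells were seeded 18 h, dye-loaded 1 h at 37 C and given compound for 5 min at RT, then acetylcholine was added at 50nM. FDSS fluorescence was read 3 min; 15 concentrations, three runs.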

[15] = target: Muscarinic acetylcholine receptor M1 (Homo sapiens) (UniProt P11229); experiment: Cholinergic receptor muscarinic 1 (CHRM1) small molecule agonists, cell-based qHTS assay (AID 1963589); conditions: CHRM1-CHO cells, agonist mode, calcium flux fluorescence; series mostly up to 76.8 µM; also: nearly all actives have a fitted effect of over 35% in size
In short: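 CHO cells stably expressing human CHRM1, seeded 18 h at 37 C/5% CO2, dye-loaded 1 h at 37 C, then given compound in agonist mode; intracellular calcium fluorescence read kinetically at 1 s intervals. Fifteen concentrations, three independent runs.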

[16] = cAMP Responsive Elements (CRE) small molecule agonists, cell-based qHTS assay (AID 1963590); conditions: CRE-bla HEK293T, beta-lactamase FRET ratio, 3 h; series mostly up to 92.4 µM
In short: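 CRE-bla HEK 293T cells in DMEM with 10% dialyzed FBS, NEAA, pyruvate and 25 mM HEPES were plated 18 h at 37 C/5% CO2, then exposed to compounds in DMSO for 3 h before LiveBLAzer B/G FRET substrate addition.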

[17] = cAMP Responsive Elements (CRE) small molecule antagonists, cell-based qHTS assay (AID 1963591; active = well fitted inhibition curve with a large enough effect in the signal ratio in the repeat runs, not every such curve was filed as active; the % refers to the signal ratio); conditions: CRE-bla HEK293T, beta-lactamase FRET ratio; series mostly up to 92.4 µM
In short: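 CRE-bla HEK293T cells were plated 18 h at 37 °C/5% CO2, pinned with compound in DMSO, then stimulated with NKH477 at 0.25 uM final for 3 h. LiveBLAzer B/G FRET substrate was added and plates incubated 2 h at room temperature.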

[18] = target: Beta-2 adrenergic receptor (Homo sapiens) (UniProt P07550); experiment: Adrenergic beta2 receptor (ADRB2) small molecule antagonists, cell-based qHTS assay (AID 1963592); conditions: CHO-ADRB2 cells, isoproterenol-stimulated cAMP HTRF ratio, 0.5 h; series mostly up to 92.4 µM; also: nearly all actives have a fitted effect of over 50% in size
In short: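 Cells (CHO, stable ADRB2 overexpression) incubated 18-20hr at 37C; compounds added from DMSO; agonist mix (1nM isoproterenol, 100uM IBMX, 25uM Ro-20-1724) added; 0.5hr RT; d2-cAMP and anti-cAMP-cryptate added; 1hr RT; 665/615 nm read.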

[19] = target: Beta-2 adrenergic receptor (Homo sapiens) (UniProt P07550); experiment: Adrenergic beta2 receptor (ADRB2) small molecule agonists, cell-based qHTS assay (AID 1963593); conditions: CHO-ADRB2 cells, cAMP HTRF, 30 min; series mostly up to 92.4 µM;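 also: CHO cells stably overexpressing human ADRB2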
In short: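 CHO cells stably over-expressing ADRB2 were plated overnight at 37C, then dosed with compounds plus a stimulation mix containing 100uM IBMX and 25uM Ro-20-1724 for 0.5hr at room temperature. cAMP was measured by HTRF competition, 1hr.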

[20] = target: D(2) dopamine receptor (Homo sapiens) (UniProt P14416); experiment: Dopamine D2 receptor (DRD2) small molecule agonists, cell-based qHTS assay (AID 1963594); conditions: HEK293-DRD2 cAMP HTRF, agonist mode, 30 min; series mostly up to 92.4 µM; also: nearly all actives have a fitted effect of over 35% in size
In short: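 HEK293 cells stably expressing human DRD2, pre-treated with PDE inhibitor Ro20-1724 (0.1 mM final) and compound 10 min at room temperature, then stimulated with NKH477 (200nM […]) for 30 min. cAMP read by HTRF (665/620 nm).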

Measured: Potency

Sequence of Gonadotropin-releasing hormone receptor (Homo sapiens) (P30968 whole entry, looked up): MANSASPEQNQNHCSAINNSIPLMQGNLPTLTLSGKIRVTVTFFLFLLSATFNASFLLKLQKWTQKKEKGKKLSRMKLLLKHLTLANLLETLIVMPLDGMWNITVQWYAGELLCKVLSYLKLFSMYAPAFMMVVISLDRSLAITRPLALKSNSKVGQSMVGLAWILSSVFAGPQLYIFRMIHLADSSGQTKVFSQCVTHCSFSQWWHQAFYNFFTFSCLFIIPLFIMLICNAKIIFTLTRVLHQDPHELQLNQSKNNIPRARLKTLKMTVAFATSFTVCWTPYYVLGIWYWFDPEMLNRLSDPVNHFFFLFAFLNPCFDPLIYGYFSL
Sequence of KiSS-1 receptor (Homo sapiens) (Q969F8 whole entry, looked up): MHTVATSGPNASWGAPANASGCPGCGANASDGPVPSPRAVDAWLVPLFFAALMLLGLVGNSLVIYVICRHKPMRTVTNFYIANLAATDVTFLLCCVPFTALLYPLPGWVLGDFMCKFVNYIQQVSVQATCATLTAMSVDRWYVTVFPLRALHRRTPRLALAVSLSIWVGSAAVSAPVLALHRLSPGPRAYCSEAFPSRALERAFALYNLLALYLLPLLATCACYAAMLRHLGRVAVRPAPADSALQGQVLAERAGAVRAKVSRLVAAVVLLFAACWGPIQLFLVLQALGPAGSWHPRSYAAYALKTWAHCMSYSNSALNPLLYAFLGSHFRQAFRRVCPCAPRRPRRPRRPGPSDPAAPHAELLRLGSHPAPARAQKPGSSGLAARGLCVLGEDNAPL
Sequence of 5-hydroxytryptamine receptor 2A (Homo sapiens) (P28223 whole entry, looked up): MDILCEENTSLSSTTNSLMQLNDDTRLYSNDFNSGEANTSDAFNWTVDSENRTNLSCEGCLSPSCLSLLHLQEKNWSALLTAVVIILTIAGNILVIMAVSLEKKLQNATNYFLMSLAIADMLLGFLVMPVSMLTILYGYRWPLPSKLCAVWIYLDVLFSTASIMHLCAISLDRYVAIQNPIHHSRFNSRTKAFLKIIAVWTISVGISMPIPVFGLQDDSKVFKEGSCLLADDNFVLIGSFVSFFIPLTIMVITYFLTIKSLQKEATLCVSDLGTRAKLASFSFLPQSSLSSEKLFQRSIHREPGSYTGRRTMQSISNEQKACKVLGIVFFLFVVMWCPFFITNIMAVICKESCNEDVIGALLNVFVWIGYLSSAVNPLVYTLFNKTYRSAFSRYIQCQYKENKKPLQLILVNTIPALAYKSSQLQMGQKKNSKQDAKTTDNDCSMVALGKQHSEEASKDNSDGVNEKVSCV
Sequence of Beta-2 adrenergic receptor (Homo sapiens) (P07550 whole entry, looked up): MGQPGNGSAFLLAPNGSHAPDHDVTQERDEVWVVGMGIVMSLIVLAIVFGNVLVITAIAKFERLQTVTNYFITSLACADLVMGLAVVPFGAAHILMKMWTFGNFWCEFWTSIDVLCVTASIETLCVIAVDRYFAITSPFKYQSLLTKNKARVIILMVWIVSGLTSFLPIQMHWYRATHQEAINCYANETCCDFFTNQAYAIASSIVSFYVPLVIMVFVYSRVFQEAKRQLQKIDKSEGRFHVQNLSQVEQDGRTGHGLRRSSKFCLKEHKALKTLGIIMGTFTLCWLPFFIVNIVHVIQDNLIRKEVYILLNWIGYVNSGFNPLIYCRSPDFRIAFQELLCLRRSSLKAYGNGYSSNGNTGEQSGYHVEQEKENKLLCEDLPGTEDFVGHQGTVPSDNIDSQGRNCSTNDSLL
Sequence of D(2) dopamine receptor (Homo sapiens) (P14416 whole entry, looked up): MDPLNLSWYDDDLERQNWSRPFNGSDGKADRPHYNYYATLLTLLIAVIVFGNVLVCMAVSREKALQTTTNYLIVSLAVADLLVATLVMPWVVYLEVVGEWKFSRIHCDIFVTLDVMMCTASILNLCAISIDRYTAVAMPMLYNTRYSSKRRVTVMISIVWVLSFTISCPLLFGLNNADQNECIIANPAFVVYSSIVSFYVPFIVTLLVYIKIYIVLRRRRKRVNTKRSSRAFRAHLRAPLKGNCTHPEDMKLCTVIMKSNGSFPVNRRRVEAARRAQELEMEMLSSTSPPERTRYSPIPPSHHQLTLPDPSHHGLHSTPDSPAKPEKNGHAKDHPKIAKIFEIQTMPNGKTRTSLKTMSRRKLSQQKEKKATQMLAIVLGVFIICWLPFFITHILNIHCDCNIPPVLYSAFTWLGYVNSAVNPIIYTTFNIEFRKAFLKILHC
Sequence of Muscarinic acetylcholine receptor M1 (Homo sapiens) (P11229 whole entry, looked up): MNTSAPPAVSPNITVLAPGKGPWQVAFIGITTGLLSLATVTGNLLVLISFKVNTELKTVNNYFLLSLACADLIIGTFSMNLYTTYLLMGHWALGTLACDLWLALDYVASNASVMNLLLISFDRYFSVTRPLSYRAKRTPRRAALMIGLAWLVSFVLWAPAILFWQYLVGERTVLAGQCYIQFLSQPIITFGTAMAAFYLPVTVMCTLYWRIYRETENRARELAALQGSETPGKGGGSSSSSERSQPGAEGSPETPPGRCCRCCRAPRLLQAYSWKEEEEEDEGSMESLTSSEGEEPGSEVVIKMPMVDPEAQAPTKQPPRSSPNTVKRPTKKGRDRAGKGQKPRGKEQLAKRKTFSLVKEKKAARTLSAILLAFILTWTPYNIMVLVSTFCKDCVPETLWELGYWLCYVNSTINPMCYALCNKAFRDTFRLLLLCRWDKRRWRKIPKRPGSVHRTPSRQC

CCCOCCOCCOCCO
inactive: all assays above

CCCc1ccc(O)cc1
inactive: all assays above

O=S(=O)(O)c1cc(O)c(O)c(S(=O)(=O)O)c1
inactive: all assays above

O=C(O)c1cccc(C[C@@H]2COc3ccc(OCc4nc5cc(F)ccc5s4)cc3[C@@H]2O)c1
inactive: all assays above

O=C(O)CNC(=O)c1ccc(CO)o1
inactive: all assays above

COC(=O)c1ccccc1C
inactive: all assays above
